Assay outcomes deposited in PubChem BioAssay by Broad Institute.
Many of the other results were omitted from the sample, so hits are more common in it than they were.
STK33 inh: STK33 kinase inhibitors, primary screen, biochemical, luminescence, ADP-Glo, MBP substrate; Serine/threonine-protein kinase 33 (Homo sapiens), Q9BYT3; inhibition, % at 12.5 µM; AID 2322, 2010; hit rate 0.44% among 27,000; in the data active = inhibition above about 20%; inconclusive = no clear call, values can overlap the other calls
Target sequence (Q9BYT3 whole entry, looked up): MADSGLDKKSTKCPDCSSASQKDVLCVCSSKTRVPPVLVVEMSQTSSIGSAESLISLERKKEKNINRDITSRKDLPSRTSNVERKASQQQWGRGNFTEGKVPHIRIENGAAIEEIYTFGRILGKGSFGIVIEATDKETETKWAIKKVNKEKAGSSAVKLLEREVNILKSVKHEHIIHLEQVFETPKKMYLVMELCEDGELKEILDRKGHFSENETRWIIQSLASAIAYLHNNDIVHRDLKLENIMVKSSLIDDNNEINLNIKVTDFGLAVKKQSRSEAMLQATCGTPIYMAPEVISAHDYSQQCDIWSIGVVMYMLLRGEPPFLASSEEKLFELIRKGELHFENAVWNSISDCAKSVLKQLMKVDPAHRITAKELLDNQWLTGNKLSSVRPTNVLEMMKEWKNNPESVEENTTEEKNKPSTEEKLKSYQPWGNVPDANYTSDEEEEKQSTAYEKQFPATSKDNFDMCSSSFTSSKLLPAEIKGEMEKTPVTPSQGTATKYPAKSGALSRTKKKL
PD-1 reverse act: activators reversing PD-1 mediated T-cell inhibition, primary screen, luminescence, primary human CD4 T cells, PD-L1 beads. activation, % (test concentration not listed). 29,000 tested, under 10 active. CellTiter-Glo 96 h; call rule not given here;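 note: 0% = median vehicle wells and 100% = positive control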
NOMO-1 viab: NOMO-1 AML cell viability reduction, primary screen, STK33 inhibitor project, CellTiter-Glo luminescence. NOMO-1 AML viability, 72 h. AID 2330, 2010. hit rate 7.5% among 37,000. inhibition, % (concentration not given with the values); in the data active = inhibition above about 80%; inconclusive = no clear call, values can overlap the other calls
* marks the source's active call; other numbers are inactive results; ? = inconclusive; . = not tested or not shown.

SMILES	STK33 inh	PD-1 reverse act	NOMO-1 viab
CCN(CC)CCSc1nnc2c3ccccc3n(CC)c2n1	-2	.	-10
CCOC(=O)Cc1[nH]nc2c1C(C1CC=CCC1)C(C#N)=C(N)O2 (stereo not drawn)	4	.	114*
CCN(CC(=O)O)S(=O)(=O)c1ccc2ccccc2c1	-1	0	-20
C[C@H]1CN([C@@H](C)CO)C(=O)c2cccc(NC(=O)c3nc4ccccc4s3)c2O[C@H]1CN(C)C(=O)Nc1ccc(C(F)(F)F)cc1	.	-5	110*
C=C(C)[C@@]12O[C@@H]1[C@@]1(C)C(=CC2=O)CC[C@@H](O)[C@@H]1C	-3	0	114*
COc1ccc(S(=O)(=O)N(C)CC(=O)NC2CCCC2)cc1	-2	2	9
NC(=O)[C@@H]1[C@H]2C(=O)O[C@H](c3ccccc3)[C@H](c3ccccc3)N2[C@H](c2ccc(OCCO)cc2)[C@@]12C(=O)Nc1ccc(C#CC3(O)CCCCCC3)cc12	22*	.	.
CCOc1ccc(NC(=O)CSc2n[nH]c(-c3ccc(Cl)cc3)n2)cc1	-4	-3	-4
C[C@@H]1CN([C@@H](C)CO)C(=O)c2cccc(NC(=O)Nc3ccc(C(F)(F)F)cc3)c2O[C@H]1CN(C)C(=O)Nc1ccc2c(c1)OCO2	.	.	89*
COc1ccc2c(c1OC)C(=O)O[C@@H]2[C@H]1c2c(cc3c(c2OC)OCO3)CCN1C	0	1	31
COc1ccc(S(=O)(=O)N(CC(=O)O)c2ccc(Cl)cc2)cc1	-3	.	-9
C[C@H](CO)N1C[C@H](C)[C@@H](CN(C)CC2CCCCC2)Oc2c(NC(=O)c3ccc(-c4nccs4)cc3)cccc2C1=O	.	-3	104*
Cc1cc(C)nc(SCC(=O)N2c3ccccc3Sc3ccccc32)n1	1	-2	-1
O=C(/C=C/c1ccc(O)cc1)NCCc1ccc(O)cc1	3	1	36
C[C@H](CO)N1C[C@H](C)[C@H](CN(C)Cc2ccc(-c3ccccc3)cc2)Oc2ccc(NS(=O)(=O)c3ccc(F)cc3)cc2C1=O	.	.	41
COc1cc(-c2nnc(SCC(N)=O)n2C)cc(OC)c1OC	3	.	8
C[C@@H]1CN([C@H](C)CO)C(=O)Cc2cc(NC(=O)Nc3ccccc3)ccc2O[C@H]1CN(C)CC1CCCCC1	-4	2	?
CCn1c(SCc2cccc(OC)c2)nnc1-c1cccnc1	-1	2	-23
C1=Cc2nonc2C2C=C(c3ccccc3)N=C12 (stereo not drawn)	.	-1	92*
Cc1c(NC(=O)CNS(=O)(=O)c2ccc(Br)cc2)c(=O)n(-c2ccccc2)n1C	1	-1	34
C[C@@H]1O[C@@H](O[C@H]2[C@@H](O)[C@@H](C)O[C@@H](O[C@H]3[C@H](O)[C@@H](O)[C@H](O[C@H]4CC[C@@]5(C)C(CC[C@]6(C)C5C=CC5=C7CC(C)(C)CC[C@]7(CO)CC[C@]56C)[C@]4(C)CO)O[C@@H]3CO)[C@@H]2O[C@@H]2O[C@H](CO)[C@@H](O)[C@H](O)[C@H]2O)[C@H](O)[C@H](O)[C@H]1O (stereo partly drawn)	-5	-1	23
CCc1cccc(C)c1NC(=O)CSc1nc2cc(C)cc(-n3nc4ccccc4n3)c2o1	1	0	2
Cc1ccc(NC(=O)Cn2cc(C(=O)c3cccs3)c3ccccc32)cc1Cl	-1	0	35
Cc1ccc(S(=O)(=O)N(C)C[C@H]2OCCCC[C@@H](C)Oc3ccc(NS(=O)(=O)c4ccccc4)cc3C(=O)N([C@H](C)CO)C[C@@H]2C)cc1	5	-6	36
Cc1ccc(S(=O)(=O)Nc2ccc3c(c2)C(=O)N([C@@H](C)CO)C[C@@H](C)[C@@H](CN(C)Cc2ccc(Oc4ccccc4)cc2)O3)cc1	.	.	113*
SMILES	STK33 inh	PD-1 reverse act	NOMO-1 viab
C[C@H]1CN([C@@H](C)CO)C(=O)c2cc(NC(=O)Nc3ccc4c(c3)OCO4)ccc2O[C@@H]1CN(C)Cc1ccc(-c2ccccc2)cc1	6	0	112*
Cc1cccc(OCC(=O)Nc2cccc(-c3nc4ccccc4[nH]3)c2)c1C	3	0	62
CC(C)(C)c1ccc2cc(C#N)c(C#N)cc2c1	.	0	140*
COc1ccc(NC(=O)c2ccc(N(C)S(=O)(=O)c3ccc(OC)c(OC)c3)cc2)c(OC)c1	5	-1	37
COc1cc(NC(=O)Cn2nc(C(F)(F)F)c(Cl)c2C)cc(OC)c1OC	1	1	23
C[C@H]1CN([C@@H](C)CO)C(=O)Cc2cc(NS(=O)(=O)c3cccs3)ccc2O[C@@H]1CN(C)Cc1ccc(C(=O)Nc2ccccc2N)cc1	.	0	45
COc1ccc(NC(=O)CNC(=O)c2cccc(C)c2)cc1	-1	.	-14
Nc1ncnc2c1[nH]c(=S)n2CCOc1cccc2ccccc12	4	-3	?
C[C@@H]1CCCCO[C@H](CN(C)S(=O)(=O)c2ccccc2)[C@@H](C)CN([C@H](C)CO)C(=O)c2cc(NC(=O)c3ccccc3)ccc2O1	-1	-2	4
C=C1CC[C@@]2(OC1)O[C@H]1CC3[C@@H]4CC=C5C[C@H](O[C@@H]6OC[C@H](O)[C@H](O)[C@H]6O[C@@H]6O[C@@H](C)[C@H](O)[C@@H](O)[C@H]6O)C[C@@H](O)[C@]5(C)C4CC[C@]3(C)[C@H]1[C@@H]2C (stereo partly drawn)	-4	.	.
C[C@@H]1CN([C@H](C)CO)C(=O)Cc2cc(NC(=O)Nc3ccccc3)ccc2O[C@H]1CN(C)Cc1ccc(Oc2ccccc2)cc1	0	3	72
CC1(C)CC[C@]2(C(=O)O[C@@H]3O[C@H](CO)[C@@H](O)[C@H](O)[C@H]3O)CC[C@]3(C)C(=CCC4[C@@]5(C)CC[C@H](O[C@@H]6O[C@H](C(=O)O)[C@@H](O[C@@H]7O[C@H](CO)[C@@H](O)[C@H](O)[C@H]7O)[C@H](O)[C@H]6O[C@@H]6O[C@H](CO)[C@@H](O)[C@H](O)[C@H]6O)C(C)(C)C5CC[C@]43C)C2C1 (stereo partly drawn)	-1	2	9
C[C@H](CO)N1C[C@H](C)[C@H](CN(C)Cc2ccncc2)Oc2ccc(NC(=O)Cc3cn(C)c4ccccc34)cc2C1=O	1	-2	69
O=C(CCCN1C(=O)c2ccccc2C1=O)Nc1ccc(Cl)c(Cl)c1	-2	1	-4
COC(=O)c1ccccc1NC(=O)CSc1nc2c(c(C(F)(F)F)n1)CCCC2	4	.	16
CC1(C)CC[C@]2(C(=O)O[C@@H]3O[C@H](CO)[C@@H](O)[C@H](O)[C@H]3O)CC[C@]3(C)C(=CCC4[C@@]5(C)CC[C@H](O[C@@H]6O[C@H](C(=O)O)[C@@H](O)[C@H](O)[C@H]6O)C(C)(C)C5CC[C@]43C)C2C1 (stereo partly drawn)	-5	0	115*
C=CCn1c2ccccc2c2nnc(SCC(=O)c3ccc(C)cc3)nc21	-2	.	30
C/C1=C/CC(=O)[C@@H](C)C[C@H]2OC(=O)C(CO)=C2CC1	-1	-2	51
C[C@H](CO)N1C[C@H](C)[C@H](CN(C)Cc2ccc(C(=O)Nc3ccccc3N)cc2)Oc2ccc(NC(=O)Nc3ccc4c(c3)OCO4)cc2CC1=O	.	-5	127*
c1ccc2cc3c(Nc4ccc(N5CCOCC5)cc4)ccnc3cc2c1	.	-1	136*
CCCCCC[C@H](O)/C=C/CC1C(=O)CC[C@H](O)C1=O (stereo partly drawn)	-1	-1	2
C[C@@H]1CCCCO[C@@H](CN(C)C(=O)C2CCCCC2)[C@@H](C)CN([C@H](C)CO)C(=O)c2cc(NS(=O)(=O)c3ccccc3)ccc2O1	6	.	101*
CC1(C)CCc2cc(C3SCCS3)ccc2O1	.	-1	34
C[C@H]1CN([C@@H](C)CO)C(=O)Cc2cc(NC(=O)Nc3ccc(C(F)(F)F)cc3)ccc2O[C@H]1CN(C)Cc1ccc(C(F)(F)F)cc1	-2	-10	136*
CCc1cc(-c2n[nH]c(C(=O)O)c2-c2nc(C)cs2)c(O)cc1O	-4	-1	8
O=C(O[C@H]1[C@H](Oc2ccccc2COC(=O)C2(O)C=CCCC2=O)O[C@H](CO)[C@@H](O)[C@@H]1O)c1ccccc1 (stereo partly drawn)	-1	-4	121*
C=CC(C)(CC/C=C(\C)C(O)CC=C(C)C)OC1OC(CO)C(O)C(O)C1O (stereo not drawn)	-1	.	.
